High-throughput results from PubChem.
An excerpt weighted towards active compounds, which were near 14% of everything screened.
Giardia FBPA inh: inhibitors of Giardia lamblia fructose-1,6-bisphosphate aldolase; A8B2U2; purified Giardia FBPA; Potency, µM (doses to about 59.6 µM), for the others: at the top dose activity, negative = inhibition, usual class: inhibitors; 290,000 compounds, 0.71% hits; note: potency is the fitted concentration of half-maximal effect; % is set by controls: 0 for no effect and ±100 for the full control effect; nearly all actives have a fitted effect of over 55% in size
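Giardia FBPA (40 nM reagent) was preincubated 10 min at RT with compound (up to 57.5 uM final), then substrate plus GAPDH/TPI/NAD/arsenate coupling system with diaphorase/resazurin was added; resorufin fluorescence (525/598 nm) was read after 20 min.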
Shiga toxin inh: Shiga toxin inhibition; Vero cells, Shiga toxin protein synthesis inhibition reporter; inhibition, % at 38.7 µM; 290,000 compounds, 9.2% hits; AID 2315; in the data active = inhibition mostly above about 28%, no sharp cut-off; inactive = mostly below about 43%; note: 0% is about no effect
NS1 inh: inhibitors of influenza NS1 protein function; Potency, µM (top dose mostly 46.1 µM), for the others: at the top dose activity, positive = more growth; 270,000 compounds, 0.4% hits; calls by dose curve; note: potency is the fitted concentration of half-maximal effect; actives are rising curves; nearly all actives have a fitted effect of over 50% in size
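Read-out: OD600 growth recovery of NS1-expressing budding yeast. Cells grown overnight at 30C in -URA glucose medium, washed, resuspended and diluted 1:100 in 2% galactose assay medium, pH 6.0. Same strain lacking NS1 served as positive control.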
CHX counter: affects cycloheximide protein synthesis inhibition readout, counter-screen. cell reporter, cycloheximide protein synthesis inhibition counterscreen. max response, %. 300,000 compounds, 12% hits. AID 2314; in the data active = max response mostly above about 13%, no sharp cut-off; inactive = mostly below about 14%; note: read at 38.3 µM for the half of the compounds with a filed dose; 0% is about no effect
LmPK inh: blocks Leishmania mexicana pyruvate kinase activity; Q27686; purified LmPK, Kinase-Glo ATP luminescence, 1 h; Potency, µM (titrated, usually from 57.5 µM), inactives show top-dose activity change, negative = inhibition, most hits filed as inhibitors; 290,000 compounds, 0.37% hits; AID 1721; note: potency is the fitted concentration of half-maximal effect; % is set by controls: 0 for no effect and ±100 for the full control effect
Target sequence (Q27686 whole entry, looked up): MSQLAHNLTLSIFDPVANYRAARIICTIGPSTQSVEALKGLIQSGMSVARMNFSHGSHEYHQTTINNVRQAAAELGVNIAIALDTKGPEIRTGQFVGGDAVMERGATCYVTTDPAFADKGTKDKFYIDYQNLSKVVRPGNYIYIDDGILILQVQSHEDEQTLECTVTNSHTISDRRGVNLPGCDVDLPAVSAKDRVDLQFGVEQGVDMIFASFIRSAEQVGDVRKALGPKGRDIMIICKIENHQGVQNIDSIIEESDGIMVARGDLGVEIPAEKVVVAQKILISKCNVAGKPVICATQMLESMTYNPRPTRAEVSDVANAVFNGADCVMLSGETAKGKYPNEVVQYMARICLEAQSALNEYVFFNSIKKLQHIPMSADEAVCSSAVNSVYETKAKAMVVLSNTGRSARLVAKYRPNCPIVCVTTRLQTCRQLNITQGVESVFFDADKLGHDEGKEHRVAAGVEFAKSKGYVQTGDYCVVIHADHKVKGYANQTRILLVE
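Purified LmPK (0.1 nM) with 0.5 mM PEP and 0.1 mM ADP in imidazole buffer pH 7.2 with MgCl2/KCl, 1 h at room temperature. ATP formed was read by luciferase luminescence and normalized to no-enzyme and uninhibited controls.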
Numbers without * were called inactive; ? = inconclusive; . = not tested or not shown. Unless noted, calls come from the whole dose curve; as a rule, active = well fitted curve in the direction sought with a large enough effect; inconclusive = small, poorly fitted or top-dose-only effect, or another doubt; inactive = no such curve, though single readings can be large; an effect the other way counts as inactive or inconclusive.

SMILES	Giardia FBPA inh	Shiga toxin inh	NS1 inh	CHX counter	LmPK inh
CN(CCOC(=O)c1ccc2c(c1)OCCO2)C(C)(C)C	-14.4%	23.0	-2.7%	16.7*	-9.3%
O=C(Cc1ccc([N+](=O)[O-])cc1)NC1CCCCCC1	-4.1%	10.7	-4.1%	6.1	0.8%
Cc1cccc(C)c1OCc1cc(C(=O)N(Cc2c(C)nn(C)c2C)C2CC2)no1	-4.3%	1.6	-6.9%	-1.6	1.3%
Cc1cc(C)nc(SCC(=O)c2ccc(F)cc2)n1	3.4%	31.3*	11.7%	17.2*	-5.7%
COc1cccc(C(=O)/C=C/Nc2ccc(S(=O)(=O)Nc3nc(C)cc(C)n3)cc2)c1	1.1%	-4.0	-12.3%	9.9	0.6%
COc1cccc(-c2cc(C(=O)N3C(C)CCCC3C)no2)c1 (centres undefined)	-4.1%	72.1*	-104.5%	99.6*	10.5%
COc1ccc(OC)c(NC(=O)C(CCSC)NS(=O)(=O)c2cccs2)c1 (centres undefined)	4.5%	-6.9	-2.7%	-5.9	1.8%
Cc1cccc(C(=O)OCc2cnc(Cl)s2)c1	7.0%	12.0	-3.5%	11.0*	-0.9%
Cc1nn(-c2ccccc2)c(C)c1/C=N/NC(=O)c1cc(C2CC2)[nH]n1	2.5%	-0.9	7.5%	13.9*	0.5%
Cc1nn(C(C)(C)C)c(OC(=O)c2ccc3c(c2)OCO3)c1Sc1ccccc1	-0.2%	-20.3	-2.6%	-2.9	2.0%
COc1ccc(Oc2ncc3nc(-c4cccc(C#N)c4)c(=O)n(Cc4cccc(OC)c4)c3n2)cc1	-0.2%	.	.	.	.
COc1ccc2c(c1)NC(c1ccc(N(C)C)cc1)c1cccn1-2 (centres undefined)	?	79.2*	4.0%	24.7*	2.0%
O=C(Nc1ccc(NC(=O)C2CC2)nc1)c1ccco1	1.8%	59.7*	-12.3%	24.0*	-6.2%
CC1CCCC(NC(=O)CCNC(=O)c2ccc([N+](=O)[O-])cc2)C1C (centres undefined)	.	-13.4	-11.8%	-3.7	-3.0%
O=C1CCC(C(=O)N2CCCCCC2)CN1Cc1cccc(C(F)(F)F)c1 (centres undefined)	0.6%	-11.8	-4.6%	-3.6	-4.1%
O=C1/C(=C\Nc2ccc(Cl)cc2)CCN1c1ncccn1	-29.0%	88.9*	0.2%	23.0*	-10.6%
CCN(CC)CCN1C(=O)C(=O)/C(=C(/O)c2cnn(-c3ccccc3)c2C)C1c1ccc(C)o1 (centres undefined)	-0.7%	87.4*	5.7%	47.4*	-0.1%
Cc1cc(C)n2ncc(/C(N)=N/OC(=O)c3ccccc3F)c2n1	0.2%	50.4*	-3.9%	24.9*	-13.9%
Cc1ccc(C)c(NC(=O)CSc2nnc(-c3ccccc3C)o2)c1	7.8%	7.8	-8.7%	-4.5	3.5%
Cc1ccc(SCc2cn3cccnc3n2)cc1	-0.4%	56.8*	-46.7%	40.5*	1.5%
O=C(/C=C/c1ccccc1)Nc1ncn[nH]1	-6.2%	29.0	-207.8%	25.9*	-14.7%
N#Cc1c(NC(=O)c2nc3ncccn3n2)sc2c1CCCCC2	?	58.4*	-3.6%	30.3*	-7.0%
CCCCNC(=S)N/N=C/c1sccc1C	6.7%	35.8	.	8.5	3.4%
COC(=O)c1ccc(NC(=O)CNS(=O)(=O)c2cccs2)cc1	2.0%	31.7	-5.3%	18.6*	0.4%
CCN(Cc1ccccc1)S(=O)(=O)c1c(C)[nH]c(C)c1C(=O)N1CCCC1	-1.0%	-14.1	-2.7%	-5.6	-0.3%
SMILES	Giardia FBPA inh	Shiga toxin inh	NS1 inh	CHX counter	LmPK inh
O=c1[nH]c2ccccc2nc1/C=C(\O)C1CC1	3.7%	-5.3	23.4%	2.9	-0.9%
O=C(/C=C\Nc1ccc(S(=O)(=O)Nc2ncccn2)cc1)c1ccccc1	7.0%	142.3*	0.5%	50.6*	-0.2%
Cc1nc2ccc(NC(=O)CCS(=O)(=O)c3ccccc3)cc2s1	28.5%	94.3*	23.6%	47.0*	-4.3%
C[S@@](=O)CCCCN=C=S	-0.8%	-12.5	.	57.3*	.
CCOc1ccc(CCNC(=O)CCNC(=O)c2ccccc2Cl)cc1OCC	.	-28.4	11.0%	4.4	-0.3%
CC(=O)Nc1cccc(C(=O)/C=C/c2ccc(C)cc2)c1	-2.3%	12.3	-17.0%	17.3*	-0.3%
O=c1onc(-c2cccnc2)n1-c1ccccc1F	-4.5%	-7.6	1.6%	-0.8	-2.3%
CCN(CC)CCC(c1ccc(N(C)C)cc1)c1c(OC)cc(OC)c2c1OC(=O)CC2c1ccc(OC)cc1 (centres undefined)	-0.3%	-4.0	.	-10.0	.
CC(C)CCC(C(=O)NC(C)c1ccccc1)C(=O)NC(C)c1ccccc1 (centres undefined)	-3.1%	-0.4	6.6%	-2.1	7.0%
CCN1C(=O)c2cccc3c(S(=O)(=O)NCc4cccnc4)ccc1c23	2.7%	-4.9	6.0%	-3.0	3.3%
O=C(NCc1ccco1)c1ccccc1Br	1.6%	-7.5	1.3%	-1.9	-8.2%
COc1ccc(NC(=O)NCCCCc2ccccc2)cc1	.	49.7	-1.0%	22.4*	-2.0%
